Structures are written as SMILES. Out of some 69,000 compounds screened, about 8,600 (12%) showed an effect of 50% or more. What follows is part of a selection rich in strong results, with near analogues and random picks from the rest.

The test concerns Plasmodium berghei. Briefly: Screen against P. berghei liver stage (PbLuc), transformed with Luciferase, at 10uM. Type of test: functional, HepG2. The following applies: tested at 10 uM.
On to `Cc1nc(N)c2ccc(C3CCCN3)nc2n1` (configuration not stated), for which the INHIBITION is 26.55%.

On to `CCN(C)Cc1cccc(CNC(=O)CSCc2ccncc2)c1`, for which the INHIBITION was found to be 35.4%.

For the molecule `O=S(=O)(C1CC1)N1CCO[C@H]2[C@H](Oc3cccnc3)CC[C@@H]21`, the INHIBITION was found to be -21.1%.

Consider `CCN(CC(=O)Nc1cc(Cl)ccc1C)C(=O)c1ccncc1`, for which the INHIBITION is reported as -10.8%.

On to `Cc1cc(-n2c(C)cn(CN(C)CC3CC3)c2=O)no1`, for which the INHIBITION is -8.9%.

As for `CN(C)CCN1C(=O)CC[C@@H]2[C@H]1CCN2Cc1cccc(C#N)c1`, the INHIBITION came to 49.7%.

With `Cc1ccc(C(=O)NC2CCN(C(=O)Nc3ccccn3)CC2)o1`, the INHIBITION is listed as -1.58%.

On to `Cc1ccc(CN2CCC3(CC(=O)N(c4cccc(F)c4)C3)C2)o1` (configuration not stated), for which the INHIBITION was found to be 12%.

As to `COCCN(C/C=C/c1ccccc1)Cc1ccccn1`, the INHIBITION is listed as 27.8%.

In the case of `CC(C)C(=O)NC1CCN(Cc2cccc3c2OCCO3)CC1`, the INHIBITION came to 6.81%.

Consider `C[C@H]1CN(Cc2cccc(F)c2)C[C@@]12CCN(CC(=O)N(C)C)C2=O`, for which the INHIBITION is recorded as 19.8%.

Turning to `CC(C)NC(=O)N1CCC2(CC1)NC(=O)CC2c1ccncc1` (configuration not stated), the INHIBITION is recorded as -3.51%.

As to `Cc1occc1C(=O)N1CCC2(CC1)C(c1cnn(C)c1)CC(=O)N2C` (configuration not stated), the INHIBITION was 31.3%.

For `Cc1cc(C(=O)N2CC[C@@]3(C[C@@H](NS(C)(=O)=O)CCO3)C2)no1`, the INHIBITION is listed as 69.5%.

As to `Cn1cc(C2CCCN2C(=O)c2ccc(NC3CC3)nc2)cn1` (configuration not stated), the INHIBITION stood at 22.25%.

For `CC(C)n1cc(CN2CCCN(C(=O)CC3CCCCC3)CC2)cn1`, the INHIBITION is reported as 4.71%.

Regarding `N#CC1(C(=O)N2CCOC(c3ccc(F)cc3)C2)CCCC1` (configuration not stated), the INHIBITION was 54.2%.

Take `Cn1cc(S(=O)(=O)N2CCN(S(=O)(=O)c3ccc(Br)s3)CC2)cn1`: the INHIBITION is reported as 43.2%.

As for `CC1=C(C#N)C(=O)NC(=O)/C1=C\c1c(C)[nH]n(-c2ccccc2)c1=O`, the INHIBITION came out at -25.6%.

In the case of `O=C(NC1(c2nnn(CC3CC3)n2)CCCC1)c1ccccc1`, the INHIBITION is recorded as 42%.

With `O=C(CCn1cccn1)NCCOc1cccc(Cl)c1`, the INHIBITION is reported as 54.4%.

Take `c1ccc(OCCN2CCCCC2Cn2cncn2)cc1` (configuration not stated): the INHIBITION was determined as 40.9%.

As for `O=C(N1CCCC1)N1CCOCC2(C1)CN(c1ccccc1)C(=O)CO2` (configuration not stated), the INHIBITION stood at -1.36%.

In the case of `CS(=O)(=O)N1CCN(C(=O)c2cccc(Cl)c2)CC2(CNC(=O)C2)C1` (configuration not stated), the INHIBITION was 13.7%.

Regarding `c1ccc2oc(CN3CCCC3c3noc(C4CC4)n3)nc2c1` (configuration not stated), the INHIBITION is -87.5025%.

In the case of `N#Cc1ncn(CCS(=O)(=O)c2ccc(Br)cc2)n1`, the INHIBITION was 41.4%.

With `Cc1cnn(CCNCc2csc(-c3ccc(C)o3)n2)c1`, the INHIBITION is 15.3%.

Turning to `CC(=O)N1CCCC1c1ccc(-c2c(C)noc2C)cn1` (configuration not stated), the INHIBITION was found to be 25.6%.

Regarding `COCCC(=O)N1C[C@H]2CCC[C@@]2(COC)C1`, the INHIBITION was 24.6%.

As for `CCCn1nccc1NC(=O)CN1CCC[C@H]1CO`, the INHIBITION turned out to be -72.2%.

Regarding `O=C(c1cnccn1)N1CCCC2(CCN(c3ccccn3)C2)C1` (configuration not stated), the INHIBITION is on record as -16.1%.

`CC(C)C(CCO)NC(=O)Nc1ccc(-c2csnn2)cc1` (configuration not stated): the INHIBITION amounted to -6.39%.

Take `CN(C)c1cc(CNC(=O)c2ccccc2S(C)(=O)=O)ccn1`: the INHIBITION is reported as -19.4%.

Regarding `Cc1ccc(CCC(=O)N2CCn3c(nnc3C(C)C)C2)cc1Cl`, the INHIBITION turned out to be 8.41%.

Turning to `CC(C)SCC(=O)N1CCc2c(nc(N(C)C)nc2N(C)C)C1`, the INHIBITION was found to be 61.1%.

On to `CC(C)Cc1noc(CN(C)C(=O)CCNC(=O)c2ccccc2F)n1`, for which the INHIBITION is 51.5%.

Consider `CC(C)NC(=O)c1nnn(-c2ccccc2)c1C1CC1`, for which the INHIBITION is listed as -65.5%.

As for `Nc1cc(C(=O)N2CCCC(C(=O)CCc3ccccc3)C2)ccn1` (configuration not stated), the INHIBITION is 49.3%.

As for `Cc1cnn(C2CN(Cc3nc(-c4ccsc4)no3)C2)c1`, the INHIBITION was 15.5%.

In the case of `O=C(Cc1ccccc1)NCc1ccc(-c2ccccc2C(=O)O)cn1`, the INHIBITION is listed as 50.3%.

As to `CC(C(N)=O)S(=O)(=O)Cc1cc(Cl)c2c(c1)OCO2` (configuration not stated), the INHIBITION is 16.7%.

In the case of `CC(C)c1nccn1-c1cncc(C2CCCN(C3CCCCC3)C2)n1` (configuration not stated), the INHIBITION was found to be 44.1%.

In the case of `CCC(CC)CN1CCC(n2cc(C3CCCC3)nn2)CC1`, the INHIBITION came to 60.4%.

With `Cc1ncoc1C(=O)N1CCOC(Cc2ccccc2)C1` (configuration not stated), the INHIBITION is on record as 55%.

Consider `CN(Cc1nccs1)C1CCN(c2cccc(-c3cscn3)c2)CC1`, for which the INHIBITION is recorded as 63.6%.

As to `CN(C)C(=O)CN1CCC2(COCc3cnc(-c4cccnc4)nc32)C1` (configuration not stated), the INHIBITION is recorded as 69.3%.

`COCc1ccc(C(=O)N2CCC(Oc3ccccc3OC)CC2)s1`: the INHIBITION was -3.83%.

In the case of `Cn1cnc2c1C(COCC1CCOCC1)CN(C(=O)c1ccoc1)C2` (configuration not stated), the INHIBITION is 40.4%.

With `O=c1[nH]cc(N2CCOCC2)c(=O)[nH]1`, the INHIBITION is reported as -56.8%.

With `COC1[C@@H]2CC[C@H]1CN(c1nc(C)nc3ccsc13)C2` (some centres not stated), the INHIBITION was 43%.

As to `CN1CC2(CCN(Cc3ccoc3)CC2)COc2ccccc2S1(=O)=O`, the INHIBITION stood at 13.7%.

As to `CNC(=O)NC(=O)CCSCc1cc(F)cc2cccnc12`, the INHIBITION is given as 11.5%.

Source of the values: ChEMBL document CHEMBL4513216, “Probing the Open Global Health Chemical Diversity Library for Multistage-Active Starting Points for Next-Generation Antimalarials” (ACS Infect Dis, 2020).
